# Compound activity as filed in PubChem.
# Hits are enriched below; roughly 1.6% of the tested compounds scored in any of these assays.
# KCNQ2 pot: enhances the rat KCNQ2 potassium channel. O88943. 0.54% of 310,000 active. CHO-K1 KCNQ2, FluxOR thallium flux fluorescence; active compounds read high. B-score at 10 µM;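 active means fluorescence ratio B-score at least 3 SD of library B-scores, with initial fluorescence B-score within 3 of them, cut at about 5.3 in these data; same plate scores as AID 2156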;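 further: B-score of peak minus minimum over baseline fluorescence ratio after K+ and Tl+ stimulus; positive B-score means potentiation of KCNQ2 with more thallium influx and brighter signal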
# KCNQ2 block: KCNQ2 (rat) channel inhibition | 1.1% of 310,000 active | CHO-K1 KCNQ2, FluxOR thallium flux, 20 min; active compounds read low | O88943 | B-score at 10 µM;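 active means fluorescence ratio B-score at most minus 3 library SDs, with starting brightness B-score within 2 library SDs, cut at about -5.5 in these data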
# Kir21 confirm: confirmation of mouse Kir2.1 potassium channel inhibitors | shares compounds with KCNQ2 pot | Kir2.1-expressing cells, FluxOR thallium flux fluorescence; active compounds read low | Tl flux remaining, % of negative control (active compounds read low), % at 10 µM | 41% of 2,300 active | AID 2032;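 active means Primary-screen hit whose thallium flux fell at least 3 control SD below untreated wells in both duplicates, with normal baseline fluorescence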;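 further: 0% = blank wells without stimulus and 100% = stimulated no-compound controls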
# HEK293 ctr: alters thallium flux in parental HEK293 cells, Kir2.1 counter-screen | shares compounds with KCNQ2 pot | AID 2105 | 19% of 2,300 active | FluxOR signal as % of negative control (100 = no effect), % at 10 µM | FluxOR thallium flux fluorescence; 0% = unstimulated blank wells;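 active means dye signal at least 3 control SD above or below untreated wells in both duplicates, raw fluorescence within 3, either direction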;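 further: percent is based on the flux ratio of peak minus minimum fluorescence over baseline F0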
# CHO-K1 ctr: parental CHO-K1 activity in KCNQ2 potentiator counter-screen. activity increase over 3SD of controls, % at 10 µM. 43% of 1,200 active. parental CHO-K1 cells, FluxOR thallium flux fluorescence; zero = vehicle mean+3SD, 100% = vehicle-minus-blank window. shares compounds with KCNQ2 pot;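 active means signal rise of at least 3 SD above the untreated control mean, in both duplicate wells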;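 further: counter screen of KCNQ2 potentiator hits so any rise reflects channel-independent effects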
# KCNQ1 sel pot: selectivity of KCNQ2 potentiators: effect on human KCNQ1. shares compounds with KCNQ2 pot. CHO KCNQ1 stable, FluxOR thallium flux fluorescence; beyond 3SD, as % of vehicle-control signal. AID 2283. activation over 3SD threshold, % at 10 µM. 28% of 1,200 active;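 active means fluorescence ratio rise of at least 3 SD of vehicle wells above their mean, in both replicate wells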;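 further: 0% = vehicle mean plus 3 SD and 100% = vehicle minus unstimulated blank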
# KCNQ2 pot confirm: rat KCNQ2 channel potentiator confirmation | shares compounds with KCNQ2 pot | CHO-KCNQ2 cells, FluxOR thallium flux fluorescence | potentiation, less the hit threshold, % at 10 µM | 68% of 1,200 active;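 active means fluorescence ratio rising 3 SD or more over the vehicle control mean in both replicates, plus primary screen hit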;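 further: peak minus minimum thallium fluorescence divided by baseline after K/Tl stimulus; 0% = vehicle mean plus 3 SD and 100% = vehicle minus unstimulated blank difference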
# Kir2-1 sel: tests whether KCNQ2 potentiators also affect mouse Kir2.1 | shares compounds with KCNQ2 pot | HEK293 Kir2.1, FluxOR thallium flux fluorescence | activity over 3SD threshold, % at 10 µM | 2% of 1,200 active;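 active means fluorescence ratio rise of at least 3 SD above the vehicle-control mean, seen in both replicates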;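 further: 0% = vehicle mean plus 3 SD and 100% = vehicle minus no-stimulus blank window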
# KCNQ2 W236L pot: rat KCNQ2 W236L mutant potentiation by KCNQ2 potentiators | CHO KCNQ2-W236L, automated patch clamp current | shares compounds with KCNQ2 pot | AID 2558 | 10% of 940 active | current increase over 3SD of negative controls (%), active compounds read high, % at 25 µM;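 active means current increase at least 3 SD of the untreated controls above them in both duplicate recordings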
# Active calls of the source: *; i = inactive; . = not tested or not shown.
SMILES,KCNQ2 pot,KCNQ2 block,Kir21 confirm,HEK293 ctr,others
CCOc1ccc(C(=O)NC(C(=O)NCCc2ccc(OC(F)F)cc2)C(C)C)cc1 (stereo not drawn),.,i,.,.,
CCc1c(C)nc(SCC(=O)N2C(C)CCCC2C)[nH]c1=O (stereo not drawn),0.11,i,.,.,
C/C(=N\NC(=O)c1cccc(S(=O)(=O)N2CCOCC2)c1)c1ccc(C#N)cc1,0.05,i,.,.,
COc1cccc(CNc2ccc(C)c(Cl)c2)c1,0.05,i,.,.,
CC(C)Cn1c(=O)c(C(=O)NCc2ccccn2)c(O)c2ccccc21,15*,i,i,i,CHO-K1 ctr=-15.5;KCNQ1 sel pot=-13.7;KCNQ2 pot confirm=-13.0;Kir2-1 sel=-27.0
Cc1ccc(NC(=O)CN(C)C(=O)CNC(=O)c2sc3ccccc3c2Cl)cc1,0.71,i,.,.,
O=C(Cc1ccc(-n2cnnn2)cc1)NC12CC3CC(CC(C3)C1)C2,6.18*,i,i,i,CHO-K1 ctr=83.0*;KCNQ1 sel pot=-17.4;KCNQ2 pot confirm=3.4*;Kir2-1 sel=-41.0;KCNQ2 W236L pot=i
COc1ccc(CNc2nc3nc(C)cc(C)n3n2)cc1OC,0.53,i,.,.,
COc1cc2[nH]c(C(=O)NCc3ccccc3)cc2c(OC)c1OC,.,i,i,i,
COc1ccccc1NC(=O)Nc1cc(C(C)C)ccc1C,1.2,i,.,.,
CCN(c1ccccc1)S(=O)(=O)c1ccc(F)cc1,.,i,54.5%*,i,
C/C(=C\C(=O)c1ccc(F)cc1)NCc1ccc2c(c1)OCO2,.,i,.,.,
Cc1cc(Cl)ccc1OC(C)C(=O)NC(C)C1CCCO1 (stereo not drawn),.,i,56.5%*,i,
CCN1C(=O)[C@H]2[C@@H](c3ccc(OC)cc3)N3C(=O)CN(CCOC)C(=O)[C@@]3(Cc3ccccc3)[C@H]2C1=O,0.02,i,.,.,
Cc1noc(C)c1CSc1nc2ccccc2n1CCc1ccccc1,-6,-6*,65.5%*,i,
COc1ccc(/C=C/c2cc(=O)c3cc(Cl)ccc3o2)cc1,.,i,i,i,
CCOC(=O)c1c(-c2ccccc2)oc2ccc(OCC(O)CN(C)C)cc12 (stereo not drawn),-5.56,-5.56*,i,i,
CCOC(=O)c1ccccc1NC(=O)COC(=O)CN1C(=O)NC2(CCCC2)C1=O,.,i,.,.,
O=C(NC(=S)Nc1ccccc1Br)c1ccco1,9.49*,i,i,181.0%*,CHO-K1 ctr=4.9*;KCNQ1 sel pot=91.0*;KCNQ2 pot confirm=18.6*;Kir2-1 sel=-19.6;KCNQ2 W236L pot=i
NNC(=O)c1cc2ccccc2cc1NS(=O)(=O)c1ccccc1,.,i,.,.,
CC1CCCC(NC(=O)Cc2ccc(Br)cc2)C1C (stereo not drawn),5.55*,i,i,i,CHO-K1 ctr=49.4*;KCNQ1 sel pot=1.4*;KCNQ2 pot confirm=3.0*;Kir2-1 sel=-12.4;KCNQ2 W236L pot=i
Cc1cc(N2CCCCC2)nc(NCc2ccccc2)n1,1.24,i,48.5%*,i,
CC(C)(C)Cc1nc2ccccc2n1CCc1ccccc1,.,i,53.0%*,i,
COc1cccc(-c2nc(NCCN3CCOCC3)c3ccccc3n2)c1O,.,i,.,.,
CCOCCCN(Cc1ccco1)S(=O)(=O)c1csc(C(N)=O)c1,.,i,.,.,
SMILES,KCNQ2 pot,KCNQ2 block,Kir21 confirm,HEK293 ctr,others
N#Cc1c(C(F)(F)F)cc(-c2ccc(Cl)c(Cl)c2)nc1SCCN1CCOCC1,0.12,i,.,.,
COc1ccc(S(=O)(=O)Nc2cc(C)ccc2OC)cc1C,.,i,77.0%*,i,
Cc1nccn1CCCNC(=O)CC1C(=O)NCCN1Cc1ccc(F)cc1Cl (stereo not drawn),1,i,.,.,
CCOC(=O)C1CCN(C(=O)CN(c2ccc3c(c2)OCCO3)S(=O)(=O)c2ccccc2)CC1,.,i,.,.,
COc1ccc(OC)c2sc(N(CCCN(C)C)C(=O)CCS(=O)(=O)c3ccccc3)nc12,9.92*,i,.,.,CHO-K1 ctr=-0.3;KCNQ1 sel pot=67.6*;KCNQ2 pot confirm=-3.5;Kir2-1 sel=-56.3
OCCOCCn1c(C2CCCN2c2nc(-c3ccc(F)cc3)cs2)nc2cc(Cl)c(Cl)cc21 (stereo not drawn),.,i,.,.,
COc1ccc(C)cc1NC(=O)C(OC(=O)CNC(=O)c1ccc(Br)cc1)c1ccccc1 (stereo not drawn),.,i,.,.,
